# High-throughput results (PubChem BioAssay)
# A selection: hits, their analogues and other compounds. The true share with any hit is near 19%.
# TDP1 cell CPT: qHTS for Inhibitors of human tyrosyl-DNA phosphodiesterase 1 (TDP1): qHTS in cells in presence of CPT. chicken DT40 Tdp1-/-;hTDP1 cells + 20 nM CPT, ATP luminescence, 48 h. Potency, µM (top dose mostly 46.2 µM), without a hit: at the highest dose activity change, negative = growth inhibition, most hits filed as inhibitors. 420,000 tested, 12% active. AID 686979, 2013; also: potency is read from the fitted curve at half-maximal effect; nearly all actives have a fitted effect of over 55% in size
#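 Chicken DT40 Tdp1-/- cells complemented with human TDP1, 400 cells/well, exposed to compounds plus 20 nM camptothecin for at least 48 h at 37 C; viability read as ATP content by CellTiter-Glo luminescence.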
# uPA generation: qHTS for Inhibitors of Cell Surface uPA Generation | Potency, µM (doses to about 38.3 µM), for the others: top-dose activity change, negative = inhibition, most hits filed as inhibitors | 330,000 tested, 0.31% active | AID 540303, 2011 | cell surface uPA generation assay, qHTS; active = well fitted inhibition curve with a large enough effect; inconclusive = small, poorly fitted or top-dose-only effect; inactive = no such curve, though single readings can be large or run the other way; tested in mouse RAW 264.7 cells; also: potency is read from the fitted curve at half-maximal effect; nearly all actives have a fitted effect of over 55% in size
# TDP1 cell noCPT: qHTS for Inhibitors of human tyrosyl-DNA phosphodiesterase 1 (TDP1): qHTS in cells in absence of CPT | DT40 Tdp1-/- hTDP1 cells, no CPT, ATP luminescence, 48 h | 420,000 tested, 15% active | Potency, µM (series often up to 46.2 µM), for the others: at the highest dose activity change, negative = growth inhibition, actives largely listed as inhibitors; also: potency is read from the fitted curve at half-maximal effect; nearly all actives have a fitted effect of over 55% in size
#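 Camptothecin absent (DMSO only). Human TDP1-complemented DT40 knockout cells, 400 cells/well, 37 °C for minimum 48 hr; ATP measured via CellTiter-Glo, 30 min dark incubation, luminescence.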
# HT1080 IDH1KD tx: qHTS for induction of synthetic lethality in tumor cells producing 2HG: qHTS for the HT-1080-IDH1KD cell line | 360,000 tested, 2% active | Potency, µM (series often up to 46.1 µM), inactives show at the highest dose activity, negative = toxicity, actives largely listed as cytotoxic | HT-1080 IDH1 knockdown viability, ATP luminescence, 48 h;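 also: potency is read from the fitted curve at half-maximal effect; 0% = DMSO wells and -100% = cell-free medium wells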
#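 Viability of IDH1-knockdown HT-1080 fibrosarcoma cells was assessed by CellTiter-Glo after 48 h at 37 °C with titrated compound; concentration-effect curves were classified by fit quality and response size.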
# HT1080NT lethal: qHTS for induction of synthetic lethality in tumor cells producing 2HG: qHTS for the HT-1080-NT fibrosarcoma cell line; HT-1080-NT fibrosarcoma viability, CellTiter-Glo ATP luminescence, 48 h; Potency, µM (doses to about 46.1 µM), for inactives: at the highest dose activity, negative = less viability, most hits filed as cytotoxic; 360,000 tested, 1.6% active; AID 686970, 2013;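 also: NT is the 2HG producing partner of a matched IDH1 knockdown line; potency is read from the fitted curve at half-maximal effect; 0% = DMSO-treated cells and -100% = media-only wells without cells; nearly all actives have a fitted effect of over 55% in size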
#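 HT-1080-NT; 750 cells/well; 5% FBS RPMI; 48 h compound, 37 degrees C; CellTiter-Glo luminescence; curve fitting and curve-class assignment.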
# IL1B secr inh: qHTS for Inhibitors of Inflammasome Signaling: IL-1-beta AlphaLISA Primary Screen. THP-1 LPS/ATP IL-1B secretion, AlphaLISA, 16 h; active compounds read low. AID 743279, 2014. 360,000 tested, 4.7% active. activity change, % at 57.5 µM; in the data active = activity change below about -50%; inconclusive = mostly about -30% to -49%
#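 THP-1 cells pretreated 1 hr with compounds (up to 57.5 uM final), then stimulated with LPS (250 ng/mL final) plus ATP (1.25 mM final); secreted IL-1B measured by AlphaLISA after 16 hr, decreased signal indicating inhibition.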
# The depositor's hits bear a star; ? = inconclusive; nt = not tested or not shown. Unless noted, calls follow the shape of the dose curve; as a rule, active = well fitted curve in the direction sought with a large enough effect; inconclusive = small, poorly fitted or top-dose-only effect, or another doubt; inactive = no such curve, though single readings can be large; an effect the other way counts as inactive or inconclusive. Unless noted, % is scaled to controls: 0 for no effect and ±100 for the full control effect.
SMILES,TDP1 cell CPT,uPA generation,TDP1 cell noCPT,HT1080 IDH1KD tx,HT1080NT lethal,IL1B secr inh
Cc1cc(NC(=O)CN2CCC(C)CC2)nc2c1c(=O)oc1ccccc12,?,nt,21µM*,nt,nt,nt
Cc1ccc([C@H]2C[C@@H](n3cc(COC(=O)c4ccccc4)nn3)[C@H](O)CN2Cc2cccs2)cc1,?,nt,21µM*,6%,5%,8
CCN1CCN(c2nc3c(c(=O)[nH]c(=O)n3C)n2CCSc2nc3ccccc3s2)CC1,?,12%,?,1%,-23%,-23
COc1ccc(C(=O)Nc2ccc(N3CCN(C(=O)c4ccccc4C)CC3)cc2)cc1,8.2µM*,7%,8.2µM*,7%,-2%,?
CC1CCCC(NC(=O)COC(=O)c2cc(S(=O)(=O)N3CCOCC3)ccc2F)C1C (configuration not stated),2%,7%,-6%,-1%,13%,20
Cc1noc(C)c1S(=O)(=O)N1CCN(C(c2ccccc2)c2ccc(Cl)cc2)CC1 (configuration not stated),?,7%,13µM*,-1%,-3%,46
CC(=O)c1ccc(-c2ccc(C(=O)NC3CCCCCC3)o2)cc1,10%,0%,-11%,28%,?,7
CC(=O)NC(C)c1cc(Cl)c2ccccc2c1O (configuration not stated),nt,-15%,nt,nt,nt,nt
COCc1ccc(C(=O)NC2CCCc3c2cnn3-c2ccc(C)c(C)c2)o1 (configuration not stated),18µM*,13%,?,1%,?,4
Cc1occc1C(=O)N/N=C/C1=C(N2CCOCC2)C(=C\c2ccc(Cl)cc2Cl)/CC1,?,15%,7.3µM*,7%,6%,-11
C[C@@H]1CN([C@@H](C)CO)C(=O)c2cc(NS(C)(=O)=O)ccc2O[C@@H](C)CCCCO[C@H]1CN(C)Cc1ccc2c(c1)OCO2,-7%,nt,?,4%,-3%,25
O=C(C1CCCN(S(=O)(=O)c2cccnc2)C1)N1CCN(c2ccccn2)CC1 (configuration not stated),-16%,2%,?,6%,12%,50
COCCSc1nnc(NC(=O)CS(=O)(=O)c2ccc(C)cc2)s1,10%,-5%,-15%,-2%,3%,3
C[C@H]1CN([C@@H](C)CO)C(=O)Cc2cc(NC(=O)CCC(F)(F)F)ccc2O[C@H]1CN(C)Cc1ccc(-c2ccccc2)cc1,?,?,?,21µM*,23µM*,-2
CC(Oc1cccc(Cl)c1)C(=O)N(C)CC(=O)Nc1ccc(N2CCOCC2)cc1 (configuration not stated),13µM*,2%,16µM*,-17%,-16%,16
CCOC(=O)[C@]12CCC=C1N(CCC1=CCCCC1)C(=O)[C@H](CC(=O)NCCCCc1ccccc1)C2,?,nt,21µM*,?,?,16
CC(C)c1ccc(Nc2nc(Nc3ccc(Cl)cc3)nc(N3CCOCC3)n2)cc1,?,nt,11µM*,nt,nt,nt
COc1ccc(Cn2cc(Cn3c4ccccc4c(=O)n3C(C)C)nn2)cc1,-20%,nt,-7%,19%,20%,14
O=C(Nc1ccccc1)Nc1ccc(C(=O)N2CCCC2)cc1,21µM*,-13%,12µM*,12µM*,?,?
CCOc1ncccc1C(=O)NCC(c1ccccc1)N(C)C (configuration not stated),?,4%,1%,-6%,-16%,-1
COc1cccc(CNC(=S)Nc2cccc(Cl)c2C)c1,15%,-1%,?,-18%,-19%,-8
